In all, about 2,100 compounds went through this assay and about 480 (23%) were called active. Inconclusive results (about 5%) are left out.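 The calls were made as follows: active = fitted curve reaches 40% activation at or below the top valid concentration, in every replicate test; inconclusive = replicate tests disagree on the call; inactive = the rest, including activity in the opposite direction.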 These entries were drawn from the full list. Results with a measured potency or affinity are listed apart.
assay: activators raising PGC1a acetylation in cells, dose response, cell-based, cherry-picked samples, set 6 (AID 720513); conditions: U2OS PGC1a acetylation AlphaLISA, overnight, 0 = neutral, -100 = inhibitor control; series mostly up to 19.5 µM;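 also: cells made to overexpress flag tagged PGC1a plus GCN5 acetyltransferase by viral infection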

outcome, inactive:
Cc1ccccc1S(=O)(=O)N[C@H]1CC[C@H](CCn2cc(Cc3ccccc3)nn2)O[C@@H]1CO
COc1ccccc1C#Cc1ccc2c(c1)O[C@@H](CN(C)Cc1cccnc1)[C@H](C)CN([C@@H](C)CO)S2(=O)=O
CO[C@H]1CN(C)C(=O)c2cc(NS(=O)(=O)c3cn(C)cn3)ccc2OC[C@@H](C)NC[C@H]1C
CCCCN(c1ccccc1)c1ncnc(N)c1[N+](=O)[O-]
COC(=O)c1cccc(NC(=O)CSc2nnc(C)n2C)c1
COc1ccccc1Nc1nc(NCCC(C)C)nc(N)c1[N+](=O)[O-]
Cn1nnnc1Sc1ncnc2scc(-c3cccc(S(C)(=O)=O)c3)c12
Cc1ccc(C)c(S(=O)(=O)N(C(=O)c2ccncc2)c2ccc(OC(=O)c3ccncc3)cc2)c1
C=CCNC(=O)c1cnn(-c2ccccc2)c1-c1ccccc1
CO[C@@H]1CN(C)C(=O)c2ccc(NC(C)=O)cc2OC[C@@H](C)N(C(=O)Cc2cccnc2)C[C@@H]1C
O=C(Cn1ncc(Cl)c(Cl)c1=O)NCC1CCCCC1
C[C@@H]1CN([C@H](C)CO)C(=O)Cc2cc(NC(=O)CCC(F)(F)F)ccc2O[C@H]1CN(C)S(C)(=O)=O
CCOC(=O)C1=C(Nc2ccccc2)OCC1=O
CC1=CCC2C(=O)N(c3cccc(C(=O)NCc4ccccc4)c3)C(=O)C2C1 (stereo unspecified)
O=C(NCc1cccnc1)/C(=C/c1ccc(-c2ccc(Cl)cc2)o1)S(=O)(=O)c1ccccc1
Cc1ccc(S(=O)(=O)Nc2cccc3c2O[C@H](CN(C)Cc2ccc(Cl)c(Cl)c2)[C@@H](C)CN([C@@H](C)CO)C3=O)cc1
CN(C)c1nc(SCCOC(=O)COc2ccc(Cl)cc2Cl)nc(N(C)C)n1
CC(=O)Nc1ccc2c(CSc3nncs3)cc(=O)oc2c1
CCCc1cc(=O)oc2cc(C)cc(O)c12
COC(=O)[C@]1(Cc2ccccc2)N=C(c2ccc(OCCCO)cc2)O[C@@H]1c1ccccc1CN=[N+]=[N-]
O=[N+]([O-])c1cc(F)c2cccnc2c1O
Cc1ccc2[nH]c3ccccc3c(=O)c2c1
CCN(CC(=O)Nc1ccccc1C(F)(F)F)C(=O)CCSc1ccc(F)cc1
O=C(NCc1cccnc1)C1CC(=O)N(C2CCCCC2)C1 (stereo unspecified)
O=C(NCc1cccnc1)/C(=C\c1ccc(-c2ccc(Cl)c(Cl)c2)o1)S(=O)(=O)c1ccccc1
O=C(CCNNC(=O)c1ccncc1)NCc1ccccc1
O=C(NCc1cccnc1)/C(=C\c1ccc(-c2cccc(Cl)c2)o1)S(=O)(=O)c1ccccc1
O=C(Cc1ccccn1)NCC[C@H]1CC[C@@H](NC(=O)Nc2ccc(C(F)(F)F)cc2)[C@@H](CO)O1
O=C(NC1=NCCS1)C1CC(=O)N(c2ccccc2)C1 (stereo unspecified)
O=C(Nc1cccc2[nH]ncc12)c1ccc(F)cc1
O=C(C[C@@H]1CC[C@@H](NC(=O)C2CCC2)[C@H](CO)O1)NCC1CC1
CCC(=O)Nc1ccc(C(=O)COC(=O)c2sc(C)nc2C)cc1
CC(C)C[C@H]1CNC(=S)N1CC1CCCN1C[C@H](Cc1ccccc1)N1C[C@H](Cc2ccc(O)cc2)N(CC2CCCCCC2)C1=S (stereo partly specified)
CC(N=C1NS(=O)(=O)c2ccccc21)C(=O)NCCCc1ccccc1 (stereo unspecified)
CCOc1ccc2nc(NCCNC(=O)Nc3ccccc3)c(C#N)cc2c1
Cc1ccccc1OCC(O)CNC1CCC(NCC(O)COc2ccccc2C)CC1 (stereo unspecified)
C[C@H](CO)N1C[C@H](C)[C@H](CN(C)C(=O)CN(C)C)Oc2cc(-c3cncnc3)ccc2S1(=O)=O
CCN1CCN(Cc2ccc(NC(=O)c3cc(NC(=O)c4cncc(-c5ccc(C#N)cc5)c4)cc(OC)c3)cc2C(F)(F)F)CC1
COc1ccc(OCCc2nnc(N)s2)cc1
CN(NC(=O)c1ccccc1F)c1nc(C(F)(F)F)nc2ccccc12
C[C@@H](C(=O)Nc1nc2ccc(F)cc2s1)N1C(=O)C2CC=CCC2C1=O (stereo partly specified)
C[C@@H]1CN([C@H](C)CO)S(=O)(=O)c2ccc(C#CC3CCCC3)cc2O[C@H]1CN(C)C
O=C(NCC1CC1)Nc1ccccc1F
C/C=C/c1ccc2c(c1)O[C@@H](CN(C)C(=O)NC(C)C)[C@H](C)CN([C@H](C)CO)S2(=O)=O
COc1ccccc1CN1C[C@@H]2N[C@H](C1)C2c1ccc(-c2ccccc2)cc1 (stereo partly specified)
Cc1cccc(-c2ccc(C3[C@@H]4CN(Cc5cccc(F)c5)C[C@H]3N4)cc2)c1 (stereo partly specified)
COc1cccc(-c2ccc(C3[C@@H]4CN(Cc5cccc(F)c5)C[C@H]3N4)cc2)c1 (stereo partly specified)
Fc1ccc(-c2ccc(C3[C@@H]4CN(Cc5ccccc5)C[C@H]3N4)cc2)cc1 (stereo partly specified)
Fc1cccc(CN2C[C@@H]3N[C@H](C2)C3c2ccc(-c3ccccc3)cc2)c1 (stereo partly specified)
COc1cc(CN2C[C@@H]3N[C@H](C2)C3c2ccc(-c3cccc(OC)c3)cc2)cc(OC)c1 (stereo partly specified)
COc1ccc(-c2ccc(C3[C@@H]4CN(Cc5ccccn5)C[C@H]3N4)cc2)cc1 (stereo partly specified)
CC1CN(C(=O)COC(=O)[C@@H]2CC(O)CN2S(=O)(=O)c2ccc3c(c2)OCCO3)CC(C)O1 (stereo partly specified)
CCn1c(C)c(C)c2cc(C(=O)NCCN3CCOCC3)ccc21
CN1C(C(=O)Nc2ccccn2)=C(O)c2sc(Cl)cc2S1(=O)=O
CO[C@H]1CN(C)C(=O)c2cc(NS(C)(=O)=O)ccc2OC[C@H](C)N(C(=O)NC(C)C)C[C@H]1C
C[C@@H]1CN([C@@H](C)CO)S(=O)(=O)c2ccc(C#CC3CCCCC3)cc2O[C@H]1CN(C)Cc1cccnc1
CN1CCN2c3ncccc3Cc3ccccc3[C@@H]2C1
Fc1ccc(/C=C2\CCCC3=C2Nc2ncnn2C3c2ccc(F)cc2)cc1 (stereo unspecified)
CC(C)(C)NS(=O)(=O)c1ccc(CCC(=O)N2CCOCC2)cc1
CCC(=O)N[C@H]1CC[C@H](CCNC(=O)Nc2ccc(C(F)(F)F)cc2)O[C@H]1CO
COc1cc(CN2C[C@@H]3N[C@H](C2)C3c2ccc(-c3ccccc3C)cc2)cc(OC)c1 (stereo partly specified)
COc1cccc(CN2C[C@@H]3N[C@H](C2)C3c2ccc(-c3ccccc3OC)cc2)c1 (stereo partly specified)
CC(C)c1ccc(-c2nnn(CC(=O)N3CCCCC3)n2)cc1
CN(C)CCCN(C(=O)CCOc1ccccc1)c1nc2ccc(F)cc2s1
Cc1ccc(S(=O)(=O)N2CCCC2)cc1C(=O)O
CC(C)[C@H](C)NC(=O)N(C)C[C@@H]1OCc2ccccc2-c2ccccc2C(=O)N([C@@H](C)CO)C[C@H]1C
CC(C)CC#Cc1cnc2c(c1)C(=O)N([C@@H](C)CO)C[C@@H](C)[C@H](CN(C)C(=O)c1ccccc1)O2
CC(C)NC(=O)N(C)C[C@H]1Oc2c(NS(=O)(=O)c3cn(C)cn3)cccc2C(=O)N([C@@H](C)CO)C[C@@H]1C
C[C@@H]1CN([C@@H](C)CO)C(=O)c2c(c3ccccc3n2C)-c2ccccc2CO[C@H]1CN(C)S(=O)(=O)c1ccsc1
CCN(C(=O)COC(=O)/C=C/c1cccc(Cl)c1)c1c(N)n(Cc2ccccc2)c(=O)[nH]c1=O
Clc1ccccc1OCCCCN1CCCC1
CO[C@H]1CN(C)C(=O)c2cc(NS(C)(=O)=O)ccc2OC[C@@H](C)N(C(=O)CC2CC2)C[C@H]1C
CCOC(=O)CSc1nccc(N(C)C)c1C#N
O=C(OCc1cnc(Cl)s1)c1cccs1
CC(NCc1cccs1)C(=O)NC1CCCCC1 (stereo unspecified)
CO[C@@H]1CN(C)C(=O)c2ccc(NC(=O)c3ccc(Oc4ccccc4)cc3)cc2OC[C@@H](C)N(C(C)=O)C[C@H]1C
COc1ccc(S(=O)(=O)N(C)C[C@H]2Oc3ccc(NC(=O)CCN4CCOCC4)cc3C(=O)N([C@@H](C)CO)C[C@@H]2C)cc1
CSCC[C@H](NC(=O)c1ccc(Br)o1)c1nnc2ccccn12
O=C(Nc1ccc([N+](=O)[O-])cn1)c1ccc(Br)o1
CC(=O)N(C)C[C@@H]1Oc2cc(-c3ccc(F)cc3)ccc2S(=O)(=O)N([C@H](C)CO)C[C@H]1C
C[C@@H]1CN([C@@H](C)CO)C(=O)c2cccc(NC(=O)C3CCCCC3)c2O[C@@H]1CN(C)CC1CCCCC1
COc1cc(NC(=O)c2[nH]cnc2C(N)=O)cc(C(=O)Nc2cccc(C(F)(F)F)c2)c1
O=C(Nc1cccc(Cl)c1)c1cncn1-c1ccc(F)cc1
COc1cnc(-c2ccccn2)nc1Sc1ccc(C)cc1
CCOC(=O)C1(Cc2cccc(Cl)c2)CCCN(C(=O)c2cccnc2)C1 (stereo unspecified)
C[C@H]1CN([C@@H](C)CO)C(=O)c2cc(C#Cc3ccc(F)cc3)cnc2O[C@@H]1CN(C)C(=O)Nc1ccc(F)cc1
C[C@H]1CN([C@@H](C)CO)C(=O)CCCn2nncc2CO[C@@H]1CN(C)C(=O)c1ccc(N2CCN(C)CC2)cc1
C[C@@H]1CN([C@H](C)CO)C(=O)c2cccc(NC(=O)c3nc4ccccc4s3)c2O[C@@H]1CN(C)C(=O)Nc1ccc(F)cc1
C[C@@H]1CN([C@@H](C)CO)C(=O)c2cc(NS(C)(=O)=O)ccc2O[C@@H](C)CCCCO[C@H]1CN(C)C(=O)Nc1ccc(F)cc1
C[C@H]1CN([C@@H](C)CO)C(=O)c2cc(-c3cncnc3)cnc2O[C@@H]1CN(C)C(=O)c1cccc(F)c1
C[C@H]1CCCCO[C@@H](CN(C)C(=O)c2ccccc2)[C@@H](C)CN([C@@H](C)CO)C(=O)c2cc(NC(=O)Nc3ccc(F)cc3)ccc2O1
